From ChEMBL document CHEMBL3988442, “University of Dundee, Small-Polar-MMV Screening Library” (2021) come the findings set out here.

The whole screen tested about 48,000 compounds, of which about 13,000 (27%) showed an effect of 50% or more. Some of the results follow.

The test system of this assay is Wolbachia pipientis. Briefly: Anti-Wolbachia Cell-Based Screen. It counts as functional. Details: scale not given: in the data most compounds retested in dose-response had high values. The conditions noted are these: 5 µM.
As for `c1ccc(-c2nc(CNCCn3cccn3)cs2)cc1`, the “Percent Effect” value was 17.11%. With `CC(C)c1nnc(CN2C(=O)OC[C@@H]2C(C)C)o1` the figure was -6.188%; with `COCC(=O)N[C@H](C(=O)NC(C)c1cc(C)ccc1C)C(C)C` (some centres undefined), -5.803%. The value for `CC(CNC(=O)N1CCSCC1)Cc1cccs1` (centres undefined) was 19.49%; that for `COc1cccc2c1N(C(=O)c1ccc(C)nc1)CCC2` was 2.178%; that for `NCC(=O)N1CCC(c2cncc(Oc3cccnc3)n2)CC1` was 115.4%. With `O=C(O)c1ccc(C2CCCN(Cc3ccc(-c4cc[nH]n4)o3)C2)cc1` (centres undefined) the figure was 112.5%; with `CC(c1ccco1)N(C(=O)COc1ccc(C#N)cc1)C1CC1` (centres undefined), 1.408%. Regarding `Cc1ccc(N2CC[C@H]3[C@@H]2CCC(=O)N3CCN2CCOCC2)nn1.O=C(O)C(F)(F)F`, the “Percent Effect” value was -26.64%.

Consider `CN(C)S(=O)(=O)N1CCC2(COCc3cnc(-c4cccnc4)nc32)C1` (centres undefined), for which the “Percent Effect” value came out at 117.1%.

Turning to `CC(OCC1CC1)C(=O)N1CCCN(c2nc3ccccc3[nH]2)CC1` (centres undefined), the “Percent Effect” value is given as 2.156%. With `COc1ccc(-c2noc(CNC(C)Cn3cccn3)n2)c(OC)c1` (centres undefined) the figure was -1.941%; with `COc1ccc(Cl)cc1C(=O)NCCNc1cnccn1`, 117.3%; with `Cc1sc(-c2ccco2)nc1C(=O)N(CC1CCOC1)C1CC1` (centres undefined), 13.16%. Take `Cc1ccccc1CN(C)C(=O)Cn1nc(-c2ccc(F)cc2)oc1=O`: the “Percent Effect” value turned out to be -30.13%. With `CN1C(=O)CC(c2cnn(C)c2)C12CCN(C(=O)c1ccc[nH]1)CC2` (centres undefined) the figure was -12.5%; with `COc1ccccc1CCc1nc(CC2CCN(C)CC2)no1`, 0.6251%; with `CNC(=O)[C@@H]1COC[C@H]2CN(C(=O)COc3ccccc3)C[C@H]21`, -5.187%. The value for `Cc1nc2cc(C(=O)N3CCCC(n4cncn4)C3)ccc2n1C` (centres undefined) was -4.268%. The value for `CCn1cc(NC(=O)C2CCN(Cc3ccccc3C#N)CC2)cn1` was 4.672%; that for `C[C@@H]1CN(c2ccc(C#N)cn2)CC[C@@]1(O)C1CCOCC1` was 124%.

Consider `CO[C@@H]1CCC[C@@H](NC(=O)C(C)(C)c2cccc(F)c2)[C@H]1O`, for which the “Percent Effect” value stood at 116.6%. As to `Cc1nc(-c2ccccc2)n(CC(=O)NC(C)C2CC2)n1` (centres undefined), the “Percent Effect” value is given as -16.22%.

As for `CC(=O)Nc1cc(C(=O)Nc2cc(CC(C)(C)C)nn2C)ccc1F`, the “Percent Effect” value turned out to be -21.96%.

As to `O=C(c1cscn1)N1C[C@H]2CCC[C@@]2(COCc2ccccn2)C1`, the “Percent Effect” value was 128%. The value for `Cn1c2c(ccc1=O)CCN(Cc1ccoc1)CC2.O=C(O)C(F)(F)F` was 97.4%; that for `CS(=O)(=O)N1C[C@H](NC(=O)c2ccno2)[C@@H]2OCCC[C@@H]21` was 97.34%. With `Cc1nc(C)c(CN(C)C2CCN(C(=O)OC(C)(C)C)CC2)s1` the figure was -6.792%.

For the molecule `Cc1cc(C(=O)NC(C)c2nnn[nH]2)c2cccc(C)c2n1` (centres undefined), the “Percent Effect” value is 0.7589%. The value for `c1cc(CNCc2ccnc(N3CCCC3)c2)c2c(c1)OCCCO2` was -11.45%; that for `CC(C)Cc1cn(C2CCN(C(C)CC3CC3)CC2)nn1` (centres undefined) was 4.944%; that for `CC(C)(C)c1n[nH]cc1CNCC1CCN(CC(F)(F)F)C1.Cl` (centres undefined) was -2.373%.

`CSCC(=O)NC(Cc1ccc(C)cc1)c1ccccn1` (centres undefined): the “Percent Effect” value is -0.4247%. With `CCOc1ccc(-n2nc(C)c(CC(C)=O)c2C)cc1C(N)=O` the figure was -4.424%; with `Cc1ccc2c(c1)OC(C)CN2C(=O)CCc1cccnc1` (centres undefined), 9.162%. With `O=C(c1cccc(Cl)c1)N1CC[C@@H](N2CCC(O)CC2)[C@H](O)C1`, the “Percent Effect” value was -1.425%. The value for `CC(=O)N1C[C@@H](c2ccsc2)[C@@H]2CN(Cc3cccc(Cl)c3)CC[C@@H]21` was 2.234%. The value for `CN(C)C(=O)NCc1cc(=O)n2c(n1)CN(Cc1ccoc1)CCC2.O=C(O)C(F)(F)F` was 87.23%. The value for `O=C(Nc1ccc(F)cc1)C1CNCCN1C(=O)CC1CCCCC1` (centres undefined) was -14.62%; that for `CCn1cc(NC(=O)C2CCN(Cc3noc(C4CC4)n3)CC2)cn1` was 113.1%; that for `Cc1nc(CN2CCO[C@H]3CN(C(=O)c4cscn4)C[C@H]32)cs1` was -19.39%. On to `COc1cccc(OC2CN(C(=O)c3cc(CC(C)C)nn3C)C2)c1`, for which the “Percent Effect” value is reported as -45.28%. The value for `CN1CCC(c2cccc(-c3ccc(C(=O)O)cc3)n2)CC1` was 143.4%. With `CC(=O)N1CCCN(C(=O)c2cnc3n[nH]c(C)c3c2)CC1` the figure was 0.885%. With `O=C(O)C(F)(F)F.O=C(O)C(F)(F)F.O=C(O)C(F)(F)F.c1cnc(N2CCN(C3CCC[C@@H]4CN(CC5CC5)C[C@H]34)CC2)nc1` (some centres undefined) the figure was -9.573%; with `COc1ccc(OC)c(C2CCN(Cc3nc(C)n4ccccc34)C2)c1` (centres undefined), 11.21%. For `CCC(O)CN(CC(=O)Nc1cc(C)no1)c1ccccc1` (centres undefined), the “Percent Effect” value was 5.147%.

As to `COc1ccnc(CNc2cc(C3CC3)ncn2)c1`, the “Percent Effect” value worked out at -5.331%. The value for `Fc1cc(CN2CCOC3(CCOCC3)C2)ccc1Cl` was 8.168%.

As for `Cc1nn(-c2ccc(F)cc2)c2[nH]nc(N)c12`, the “Percent Effect” value is 1.976%.

Regarding `Cc1cnc(CCNC(=O)NCCc2ccc(O)cc2)s1`, the “Percent Effect” value came out at 116.1%. Regarding `CCOC(=O)C1CCN(C(=O)Cn2ccc3cc(Br)ccc32)CC1`, the “Percent Effect” value is recorded as 16.73%. The value for `CCc1nc(C2CCCN2Cc2ccno2)no1` (centres undefined) was 111.3%; that for `Cc1cc(-c2cnn(C)c2)ccc1OCC(N)=O` was 1.914%. With `Cc1cc(C2CCCN2Cc2nnc(-c3ccco3)o2)on1` (centres undefined) the figure was 10.62%. For `CCc1nc(CN(CC(N)=O)C(C)C)cs1`, the “Percent Effect” value is -5.873%. The value for `COc1ccc(F)cc1C(=O)N1C[C@H]2C[C@H](OC)C[C@H]2C1` was 117.3%; that for `O=C(O)C(F)(F)F.O=C(O)C(F)(F)F.c1cncc(CN2CCCn3nnc(COCC4CC4)c3C2)c1` was -24.42%. With `CC(=O)N(CCc1ccccc1)CC(=O)Nc1ccccc1C#N` the figure was -7.598%; with `CC(C)(CNC(=O)c1ccc(Cl)o1)NC(=O)OC(C)(C)C`, -6.326%. Turning to `CN(Cc1ccccc1)CC(O)Cn1cnc2ccccc2c1=O` (centres undefined), the “Percent Effect” value worked out at 5.606%. For the molecule `Cc1ccc(S(=O)(=O)NCCCN2CCC(O)CC2)cc1Cl`, the “Percent Effect” value is 11.47%.

Consider `CN(C)S(=O)(=O)NCc1cccnc1Oc1ccc(F)c(F)c1`, for which the “Percent Effect” value is recorded as -7.83%. With `COCc1csc(NC(=O)NCc2ccccn2)n1` the figure was 11.42%; with `CCC(=O)N(C)C1CCN(Cc2ncc(C)c(OC)c2C)CC1`, 9.191%; with `FC(F)(F)Cn1nnnc1SCCN1CCCCC1`, -6.458%.

In the case of `COc1ccccc1CCNC(=O)CNC1CCc2nc(C)nn2C1` (centres undefined), the “Percent Effect” value is reported as -4.852%. The value for `Cn1cccc1CN1CCC2(CC1)CN(c1ccccc1)C(=O)CO2.O=C(O)C(F)(F)F` was 80.65%; that for `CCc1c(C)nc(C2CCCN2C(=O)c2cc(C)no2)nc1O` (centres undefined) was 101.8%; that for `O=C(O)C(F)(F)F.O=C(O)C(F)(F)F.O=C(O)C(F)(F)F.c1ccc(CN2CCc3ncnc(N4CCCC4)c3CC2)nc1` was 8.605%. In the case of `COCC1CN(Cc2ccncc2)Cc2nn(CC3CC3)cc21.O=C(O)C(F)(F)F.O=C(O)C(F)(F)F` (centres undefined), the “Percent Effect” value is given as -9.02%. In the case of `CCCNC(=O)NCc1cccnc1OC`, the “Percent Effect” value was 1.177%. With `COCCNc1nc(C)nc2c1CCN(C[C@H]1CC[C@@H](N)CC1)CC2` the figure was 85.9%; with `CC(C)(C)NC(=O)C1CCCCN1Cc1nccn1CC(F)(F)F` (centres undefined), -2.197%; with `Cc1ncc(C(=O)N2CC[C@@]3(O)CCN(C(=O)N(C)C)C[C@H]3C2)cn1`, -6.772%. In the case of `Cc1csc(C2CCCCN2C(=O)COCc2nc(C)no2)n1` (centres undefined), the “Percent Effect” value is reported as -7.815%. Regarding `CC(C)C(=O)N1CCN(C(=O)c2cscn2)[C@H]2CS(=O)(=O)C[C@H]21`, the “Percent Effect” value came to 2.64%.

Take `Cc1cnc(C(=O)N2CCCCC2c2[nH]ncc2S(C)(=O)=O)cn1` (centres undefined): the “Percent Effect” value came out at -8.056%. For the molecule `CCOc1cccc(COC(=O)c2cc(Cl)ccn2)n1`, the “Percent Effect” value worked out at -4.3%. The value for `Cc1cc(C)nc(N2CCCC(c3cccc(-n4ccnc4)n3)C2)n1` (centres undefined) was 122.3%.

As for `COc1cccc([C@H]2CN(C(C)=O)[C@@H]3CCN(Cc4ccsc4)C[C@H]23)c1.Cl`, the “Percent Effect” value amounted to 57.96%.

For `CS(=O)(=O)C1CCN(S(=O)(=O)c2ccc(F)c(F)c2)CC1`, the “Percent Effect” value is 110.6%. For the molecule `COc1cccc(C(O)CN2CCN(C(=O)c3ccsc3)CC2)c1` (centres undefined), the “Percent Effect” value turned out to be 4.323%. In the case of `COCC(=O)NCc1cc(=O)n2c(n1)CN(Cc1ccncc1)CCC2`, the “Percent Effect” value is recorded as 99.24%. With `CN(Cc1cccnc1)[C@@H]1CN(C(=O)CC2CC2)[C@@H]2CCCO[C@H]12.O=C(O)C(F)(F)F.O=C(O)C(F)(F)F` the figure was 108.9%; with `CCC(C)(O)CNC(=O)Nc1ccc(C)cc1Br` (centres undefined), -22.84%; with `Cc1ccc(C(C)NCCc2nccn2Cc2ccccc2)o1` (centres undefined), -3.119%. Regarding `CC(C)c1nc2c(n1C)CCN(CC(=O)Nc1ccnn1C(C)C)C2`, the “Percent Effect” value is 120.4%.

As for `CCn1c(C2CCN(C(=O)CCc3cc(Cl)no3)CC2)nn(C)c1=O`, the “Percent Effect” value is recorded as 91.1%.

In the case of `Cc1noc2ncc(S(=O)(=O)Nc3cc(CC(C)(C)C)[nH]n3)cc12`, the “Percent Effect” value is recorded as -3.68%. For `O=C(NCCc1ccsc1)Nc1cccnc1N1CCCC1`, the “Percent Effect” value is reported as 0.6987%. Turning to `COc1cccc2c1OCC(C(=O)N1CCN(C3CCCC3)C(=O)C1)C2` (centres undefined), the “Percent Effect” value is recorded as -9.278%. In the case of `CN(Cc1cc(Br)cn1C)C(=O)c1ccsc1`, the “Percent Effect” value stood at -18.58%. On to `O=C(NCCSCc1ccc(Br)s1)C1CCCN(c2cnccn2)C1` (centres undefined), for which the “Percent Effect” value is recorded as 1.609%. With `CCn1c(C2CCCN(Cc3ccnc4ccccc34)C2)nn(C)c1=O` (centres undefined) the figure was 0.7157%; with `Cc1ccnc(OC[C@@]23CCO[C@@H]2CCN(c2ncc(F)cn2)C3)n1.O=C(O)C(F)(F)F`, -3.381%; with `Cn1cc(CN2CCC3(CC2)CC(=O)Nc2ccccc23)cn1`, -46.12%. With `COc1cccc(CN2CC[C@H]3[C@@H](C2)[C@H](c2ccsc2)CN3C(C)=O)c1` the figure was 146.6%; with `Cc1cnn(C2CCCN(C(=O)c3ccc(O)nc3)C2)c1` (centres undefined), 123.6%. The value for `COc1ccccc1OCCC(=O)N1CCCC1Cn1cccn1` (centres undefined) was 114.3%. Take `CCn1ccnc1CN1CCC(Oc2ccccc2F)(C(=O)O)CC1`: the “Percent Effect” value was found to be -0.1414%. Take `CCc1nnsc1C(=O)N1CCCN(Cc2ccc(C)cc2)CC1`: the “Percent Effect” value is listed as 9.546%. The value for `Cc1nc(C(C)C)sc1C(=O)N(C)CCCc1cnn(C)c1` was -1.065%; that for `O=C(c1cnc(C2CC2)s1)N1CCCC1Cn1cccn1` (centres undefined) was 124.9%.
